From PubChem BioAssay come the findings set out here.

Values without a mark were called inactive. The source made the active and inactive calls. Cut-off read from the data, not from the text of the source, unless noted: active = inhibition above about 42%; inactive = the rest.

Experiment [1] is described as follows: StAR promoter reporter inhibitors, counter-screen for LRH-1 inverse agonist project, cell-based, luminescence, high throughput (AID 651611; in the data active = inhibition above about 28%). The following applies: StAR promoter luciferase reporter counterscreen, at 3.6 µM, hits give high values. Background: The purpose of a counterscreen is to sort out artefacts and off-target activity.
The target in experiment [2] is Nuclear receptor subfamily 5 group A member 2 (Homo sapiens) (UniProt O00482). Nature of the experiment: NR5A2 activity suppression in reporter cells – cell-based, luminescence, confirmation (AID 651613).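 Note: HEK293T cells co-transfected with LRH-1 and StAR promoter luciferase reporter; 0% = vehicle wells and 100% = parental cells lacking receptor.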 The following applies: cell-based LRH-1 luciferase reporter, inverse agonism; at 3.6 µM; hits give high values.
For experiment [3], the target named is Steroidogenic factor 1 (Homo sapiens) (UniProt Q13285). Briefly: inverse agonism at SF1 nuclear receptor – cell-based, luminescence, high throughput, counter-screen for LRH-1 inverse agonist project (AID 651614; in the data active = inhibition above about 44%;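 note: cells cotransfected with StAR promoter reporter and SF1 expression vector; 0% = vehicle on cells with receptor and 100% = vehicle on cells lacking receptor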). To be noted: cell-based SF1 luciferase reporter, at 3.6 µM, hits give high values.
Experiment [4] is described as follows: compounds suppressing VP16-driven luciferase signal – cell-based, luminescence, high throughput, counter-screen for LRH-1 inverse agonist project (AID 651615; in the data active = inhibition above about 33%). The following applies: Gal4-VP16 luciferase reporter cells, at 3.6 µM, hits give high values.

Chain of Nuclear receptor subfamily 5 group A member 2 (Homo sapiens) (O00482 whole entry, looked up): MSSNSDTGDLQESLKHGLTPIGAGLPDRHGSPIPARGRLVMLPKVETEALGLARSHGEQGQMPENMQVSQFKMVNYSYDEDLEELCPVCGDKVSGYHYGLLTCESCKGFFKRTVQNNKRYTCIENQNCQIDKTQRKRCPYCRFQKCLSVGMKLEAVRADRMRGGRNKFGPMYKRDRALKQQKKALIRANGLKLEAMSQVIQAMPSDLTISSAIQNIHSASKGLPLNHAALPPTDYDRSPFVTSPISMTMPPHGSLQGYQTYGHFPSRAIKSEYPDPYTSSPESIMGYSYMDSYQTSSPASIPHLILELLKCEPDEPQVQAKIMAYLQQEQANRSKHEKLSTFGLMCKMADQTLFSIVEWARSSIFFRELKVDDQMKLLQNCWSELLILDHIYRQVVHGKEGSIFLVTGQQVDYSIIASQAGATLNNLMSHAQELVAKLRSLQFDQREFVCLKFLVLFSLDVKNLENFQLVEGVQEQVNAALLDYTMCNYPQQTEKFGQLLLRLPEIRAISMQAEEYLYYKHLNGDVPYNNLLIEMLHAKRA
Chain of Steroidogenic factor 1 (Homo sapiens) (Q13285 whole entry, looked up, the tested form may be a part): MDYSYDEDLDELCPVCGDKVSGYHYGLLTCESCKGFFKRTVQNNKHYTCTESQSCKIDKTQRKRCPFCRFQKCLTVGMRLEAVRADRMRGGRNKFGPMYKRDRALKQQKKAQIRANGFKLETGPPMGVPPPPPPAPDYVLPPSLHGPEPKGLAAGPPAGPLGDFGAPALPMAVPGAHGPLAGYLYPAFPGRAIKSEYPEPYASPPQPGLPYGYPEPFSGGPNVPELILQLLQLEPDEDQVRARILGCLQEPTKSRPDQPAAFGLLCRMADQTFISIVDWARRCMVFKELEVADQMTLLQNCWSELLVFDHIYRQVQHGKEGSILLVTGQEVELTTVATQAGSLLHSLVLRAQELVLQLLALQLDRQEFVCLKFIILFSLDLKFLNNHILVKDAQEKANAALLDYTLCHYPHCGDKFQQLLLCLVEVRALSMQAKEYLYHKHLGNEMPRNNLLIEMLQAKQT

In general, inhibition refers to the change of the read-out against control, counted positive when it falls. Take `CCOc1ccc(Br)cc1/C(C)=N\NC1=NCCN1`: the inhibition was 1.83% in experiment [1], 36.8% in experiment [2], 36.7% in experiment [3] and 33.2% (active) in experiment [4].

For `COc1cc(NC(=O)c2ccc([N+](=O)[O-])o2)ccc1NC(=O)c1ccco1`, the inhibition in experiment [1] is 28.8% (active); in experiment [2] it was 62.5% (active); in experiment [3] it was 67% (active); in experiment [4], -17.9%.

On to `COc1ccc(CCNC(=O)CSc2nc(O)c(CCC(C)C)c(=O)[nH]2)cc1OC`, for which the inhibition in experiment [1] was 2.2%; in experiment [2], 61.7% (active); in experiment [3], 50.4% (active); in experiment [4], -12.8%.

With `Nc1c2ccccc2nc2ccccc12`, the inhibition in experiment [1] is 14.7%; in experiment [2] it was 106% (active); in experiment [3] it was 52.1% (active); in experiment [4], 90.4% (active).

Consider `O=C(CN1CCN(S(=O)(=O)c2cc(Cl)ccc2Cl)CC1)Nc1ccc2c(c1)OCCO2`, for which the inhibition in experiment [1] was 19%; in experiment [2], 59.6% (active); in experiment [3], 59.1% (active); in experiment [4], -3.13%.

`C=CCNC(=S)N/N=C(\C)c1ccccn1`: the inhibition in experiment [1] is 89.3% (active); in experiment [2], 95.5% (active); in experiment [3] it was 88.6% (active); in experiment [4], 54.8% (active).

`Cc1cc(Br)ccc1NC(=O)CN1C(=O)C2CC=CCC2C1=O` (stereo not drawn): the inhibition is 7.07% in experiment [1], 61.7% (active) in experiment [2], 44.1% (active) in experiment [3] and -7.81% in experiment [4].

Regarding `Cc1ccccc1-c1nnc(SCC(=O)Nc2cccc(C)c2C)o1`, the inhibition in experiment [1] is -7.62%; in experiment [2], 24.8%; in experiment [3], 26.9%; in experiment [4] it was -3.77%.

Consider `O=C(CSc1nc2ccc(F)cc2c(=O)n1-c1ccccc1)Nc1ccc2c(c1)CCC2`, for which the inhibition in experiment [1] is -3.68%; in experiment [2], 43.3% (active); in experiment [3] it was 47.9% (active); in experiment [4] it was -3.99%.

For `CCCc1cc(=O)oc2cc3oc(C)c(C)c3cc12`, the inhibition is -1.82% in experiment [1], 52.3% (active) in experiment [2], 50.5% (active) in experiment [3] and -5.27% in experiment [4].

In the case of `COc1ccc(OC)c(C2C3=C(COC3=O)Nc3cc4c(cc32)OCO4)c1` (stereo not drawn), the inhibition in experiment [1] was 57.4% (active); in experiment [2], 27.6%; in experiment [3] it was 41.7%; in experiment [4], 27.9%.

On to `Cc1cc(OCC(=O)NCc2cccnc2)c2c(C)c(C)c(=O)oc2c1`, for which the inhibition in experiment [1] is 9.8%; in experiment [2] it was 61.8% (active); in experiment [3], 50.5% (active); in experiment [4], -8.94%.

Regarding `COc1ccc(CCNC(=O)COC(=O)c2cc(Cl)nc(Cl)c2)cc1`, the inhibition in experiment [1] is 3.74%; in experiment [2], 47.4% (active); in experiment [3] it was 51.4% (active); in experiment [4] it was -2.65%.

Consider `Cc1cnc(NC(=O)CCCc2nc3ccccc3s2)s1`, for which the inhibition was 45.5% (active) in experiment [1], 73.1% (active) in experiment [2], 42.5% in experiment [3] and 29.4% in experiment [4].

As to `Cc1ccc[n+](CC(=O)Nc2ccc(Cl)c([N+](=O)[O-])c2)c1`, the inhibition in experiment [1] was 9.69%; in experiment [2], 47% (active); in experiment [3], 39.2%; in experiment [4] it was 13.9%.

In the case of `CS(=O)(=O)N(CC(=O)N1CCN(Cc2ccc3c(c2)OCO3)CC1)Cc1ccc(Cl)cc1`, the inhibition in experiment [1] is 12.5%; in experiment [2], 63% (active); in experiment [3], 44.9% (active); in experiment [4], 36.9% (active).

Consider `O=C(c1ccco1)N1CCCC(N2CCN(c3cccc(C(F)(F)F)c3)CC2)C1` (stereo not drawn), for which the inhibition in experiment [1] was -1.93%; in experiment [2] it was 51% (active); in experiment [3], 47.7% (active); in experiment [4], 11.1%.

On to `C/C(=N\Nc1cc(C(F)(F)F)ccc1Cl)c1ccncc1`, for which the inhibition in experiment [1] is 2.53%; in experiment [2], 40%; in experiment [3] it was 47.6% (active); in experiment [4], 3.73%.

Consider `CCOC(=O)C(C)Oc1cccc2c(=O)n(CC(=O)Nc3ccc4c(c3)OCCO4)ccc12` (stereo not drawn), for which the inhibition in experiment [1] was 5.33%; in experiment [2], 58.5% (active); in experiment [3], 51.7% (active); in experiment [4] it was -1.21%.

Turning to `Cc1cc(OCC(=O)Nc2nccs2)c2c(C)cc(=O)oc2c1`, the inhibition in experiment [1] was 16.2%; in experiment [2], 66.6% (active); in experiment [3], 55.3% (active); in experiment [4], -19.8%.

Turning to `CC(C)NC(=O)N1Cc2cc(C(=O)NC3CCCCC3)nc(-c3cccc(-c4cccnc4)c3)c2[C@@H]1CCO`, the inhibition was 27.6% in experiment [1], 62.6% (active) in experiment [2], 62.5% (active) in experiment [3] and -0.48% in experiment [4].

Take `Cn1c(SCC(=O)Nc2ccc3nc(SCC(=O)NC4CC4)sc3c2)nnc1-c1ccccc1`: the inhibition is 12.3% in experiment [1], 59.7% (active) in experiment [2], 61.5% (active) in experiment [3] and 2.96% in experiment [4].

Consider `COc1ccc2nc(N3CCC(O)CC3)c(C#N)cc2c1`, for which the inhibition is -24.2% in experiment [1], 43.6% (active) in experiment [2], 44.9% (active) in experiment [3] and -30.6% in experiment [4].

In the case of `Nc1nc2ccccc2cc1C(=O)NCc1ccc(-c2ccccc2)cc1`, the inhibition was 24.6% in experiment [1], 59.4% (active) in experiment [2], 58.6% (active) in experiment [3] and 55.9% (active) in experiment [4].

`CCCc1cc(NCC2CCCO2)n2c(nc3ccccc32)c1C#N` (stereo not drawn): the inhibition in experiment [1] is -0.55%; in experiment [2], 40.1%; in experiment [3], 35.5%; in experiment [4], 1.26%.

For the compound `CCc1cc(=O)[nH]c(SCC(=O)Nc2ccc3c(c2)OCCO3)n1`, the inhibition in experiment [1] is 4.24%; in experiment [2], 40.6%; in experiment [3], 45.7% (active); in experiment [4] it was 0.13%.

For `Cc1nnsc1C(=O)NC1CCCc2c1cnn2-c1ccc(F)cc1F` (stereo not drawn), the inhibition in experiment [1] was 19.6%; in experiment [2] it was 59.4% (active); in experiment [3], 55.4% (active); in experiment [4], 55.9% (active).
